{
  "source": "ChEMBL document CHEMBL3433997",
  "about": "“St. Jude Leishmania screening dataset” (2016)",
  "data": [
    {"target": "Glucose transporter (Leishmania mexicana) (UniProt O61059)", "test": "ST_JUDE_LEISH: Cytotoxicity at 2uM final concentration against transgenic Leishmania Mexicana promastigotes LmGT2 that are glucose transport deficient and complemented with the L. Mexicana glucose transporter 2. Activity is measured by DNA content using SYBR green in vitro", "assay_type": "functional", "units": {"inhibition": "%"}, "values": [
      {"smiles": "Cc1ccc(O)cc1Nc1ccnc2cc(-c3csc(CNCCN4CCOCC4)n3)ccc12", "inhibition": 1.37},
      {"smiles": "COc1ccc([N+](=O)[O-])cc1N(Cc1ccccc1-c1ccccc1)S(=O)(=O)c1ccc(C(F)(F)F)cc1", "inhibition": 2.13},
      {"smiles": "COc1cccc(-c2cnc(-c3ccncc3)nc2C2CCN(Cc3ccc(NC(C)=O)cc3)CC2)c1", "inhibition": 1.53},
      {"smiles": "COc1ccc(-c2ccc(CN(C)C3CCC(NC(=O)c4cc5ccccc5[nH]4)CC3)cc2)cn1", "note": "(configuration not stated)", "inhibition": -1.54},
      {"smiles": "Cc1cc(N[C@@H](Cc2ccccc2)C(=O)NCc2cccc(F)c2)nc(Nc2ccccc2)n1", "inhibition": 2.63},
      {"smiles": "Cc1cc(OCC2CCN(c3ncc(C(=O)Nc4ccccc4)cc3Cl)CC2)ccc1F", "inhibition": 0.4},
      {"smiles": "Cc1nc2ccc(NC(=O)Nc3ccnc4ccc(C(F)(F)F)cc34)cc2o1", "inhibition": 5.33},
      {"smiles": "CCCCCCNC(=O)C1Cc2c([nH]c3ccccc23)C2(CCN(CCc3ccccc3)CC2)N1", "note": "(configuration not stated)", "inhibition": 0.55},
      {"smiles": "Cc1ccc(O)cc1Nc1ccnc2cc(-c3csc(CN4CCN(C)CC4)n3)ccc12", "inhibition": 5.57},
      {"smiles": "COC(=O)c1cccc(CNCc2cccc(-c3ccc(-c4nc5cccc(C)c5[nH]4)cc3)c2)c1", "inhibition": 8.52},
      {"smiles": "Cc1noc(C)c1C(=O)N1CCCC(c2[nH]c3c(C)cccc3c2-c2ccncc2)C1", "note": "(configuration not stated)", "inhibition": 2},
      {"smiles": "COc1ccc2ncc(F)c([C@H](O)CN3CCC(NCc4cc5c(cn4)OCCO5)CC3)c2c1", "inhibition": 2.51}
    ]}
  ]
}
